Rab9 prom act = qHTS Assay for Rab9 Promoter Activators; Huh7 Rab9 promoter-luciferase reporter, luminescence, 24 h; Potency, µM (series often up to 9.22 µM), inactives show at the highest dose activation, negative = inhibition, usual class: activators; 320,000 compounds, 2.8% hits; also: % of control where 0% means no effect; nearly all actives have a fitted effect of over 60% in size
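Rab9 promoter-driven luciferase in stably transfected Huh7 cells; 1500 cells/well rested 2 h, exposed to compound in DMSO for 24 h at 37 °C, 5% CO2. Luminescence read 10 min after adding luciferase reagent at ambient temperature.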
NPC1 promoter act = qHTS Assay for NPC1 Promoter Activators | Huh7 NPC1 promoter luciferase reporter, 24 h | Potency, µM (series often up to 9.22 µM), for inactives: at the highest dose activation, actives largely listed as activators | 320,000 compounds, 2.4% hits; also: % of control where 0% means no effect; nearly all actives have a fitted effect of over 60% in size
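Compounds in DMSO were transferred onto Huh7 NPC1-luciferase reporter cells pre-incubated 2 h; after 24 h at 37 °C, Amplite reagent was dispensed and luminescence recorded 10 min later.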
ELG1 genotox = qHTS screen for small molecules that induce genotoxicity in human embryonic kidney (HEK293T) cells expressing luciferase-tagged ELG1; AID 504466, 2011; 330,000 compounds, 1.3% hits; Potency, µM (series often up to 46 µM), inactives show top-dose activity change, positive = activation, actives largely listed as activators; HEK293T ELG1-luciferase reporter, luminescence, 16 h; also: % of control where 0% means no effect; nearly all actives have a fitted effect of over 60% in size
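Cells (2,000/well) expressing the ELG1-luciferase fusion are dosed by pin tool and kept 16 hr at 37 °C, 5% CO2. Signal comes from ONE-Glo luciferase reagent after 30 min at room temperature.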
ELG1 DNA repair = qHTS screen for small molecules that inhibit ELG1-dependent DNA repair in human embryonic kidney (HEK293T) cells expressing luciferase-tagged ELG1 | HEK293T ELG1-luciferase reporter, luminescence, 16 h; DNA damage induced by 5-fluorouridine | Potency, µM (series often up to 46.1 µM), for inactives: top-dose activity change, negative = inhibition, actives largely listed as inhibitors | 330,000 compounds, 2.3% hits | AID 504467, 2011; also: % is scaled to controls: 0 for no effect and ±100 for the full control effect; nearly all actives have a fitted effect of over 55% in size
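DMSO vehicle served as the neutral condition. Each well held 2,000 cells given 5-fluorouridine plus compound; after 16 hr at 37 °C/5% CO2, ONE-Glo was added and luciferase measured 30 min later.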
FLuc modulator = qHTS profiling assay for firefly luciferase inhibitor/activator using purifed enzyme and Km concentrations of substrates (counterscreen for miR-21 project) | purified FLuc, Km substrates, luminescence inhibition | Potency, µM (titrated, usually from 57.5 µM), for inactives: top-dose activity change, negative = inhibition, most hits filed as inhibitors | 360,000 compounds, 6.9% hits;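 also: plate controls were vehicle for no effect and reference inhibitor for full effect; nearly all actives have a fitted effect of over 55% in size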
Target sequence (P08659 whole entry, looked up): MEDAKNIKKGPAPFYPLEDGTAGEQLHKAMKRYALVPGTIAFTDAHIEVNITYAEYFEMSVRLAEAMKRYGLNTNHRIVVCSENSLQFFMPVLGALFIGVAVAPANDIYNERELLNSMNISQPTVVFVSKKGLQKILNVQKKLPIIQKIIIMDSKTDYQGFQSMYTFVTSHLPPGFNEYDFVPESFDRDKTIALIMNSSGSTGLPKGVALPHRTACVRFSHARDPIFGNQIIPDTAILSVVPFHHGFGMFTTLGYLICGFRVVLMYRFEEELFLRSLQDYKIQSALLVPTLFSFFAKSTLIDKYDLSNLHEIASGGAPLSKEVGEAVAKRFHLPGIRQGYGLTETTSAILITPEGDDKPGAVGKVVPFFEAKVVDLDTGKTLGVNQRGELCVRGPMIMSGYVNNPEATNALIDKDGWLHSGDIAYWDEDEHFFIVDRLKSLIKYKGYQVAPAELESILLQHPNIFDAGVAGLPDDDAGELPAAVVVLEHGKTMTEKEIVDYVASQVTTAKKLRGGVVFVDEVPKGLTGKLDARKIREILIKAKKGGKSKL
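Purified P. pyralis luciferase, 10 nM final, with Km-level 10 uM D-luciferin and 10 uM ATP in 50 mM Tris acetate pH 7.5, 10 mM Mg acetate, 0.01% Tween-20, 0.05% BSA; 6-point qHTS titration about 60 µM downward; luminescence read.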
SMN2 splice up = qHTS Assay for Enhancers of SMN2 Splice Variant Expression | HEK293 SMN2-luciferase splicing reporter, luminescence, 30-36 h | Potency, µM (series often up to 46.1 µM), for inactives: at the highest dose activity change, positive = activation, hits mostly activators | 210,000 compounds, 2.8% hits | AID 1458, 2008; also: % of control where 0% means no effect; nearly all actives have a fitted effect of over 55% in size
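qHTS luciferase splicing reporter: luminescence rises when SMN2 exon 7 is included in transfected HEK293 cells. Compound exposure lasted 30-36 h at 37C, with 4.5 mM final sodium butyrate as control, followed by a ONE-Glo read.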
* marks the source's active call; other numbers are inactive results. The list is not random: actives were taken first. Their share in the collection is about 9.3%. Calls follow the shape of the dose curve; as a rule, active = well fitted curve in the direction sought with a large enough effect; inconclusive = small, poorly fitted or top-dose-only effect, or another doubt; inactive = no such curve, though single readings can be large; an effect the other way counts as inactive or inconclusive. Potency is read from the fitted curve at half-maximal effect.

`COc1cccc(/C=C/C(=O)Nc2cccc(C(C)=O)c2)c1OC` gave Rab9 prom act 2.82µM*, NPC1 promoter act 3.16µM*, ELG1 genotox 1.6%, ELG1 DNA repair inconclusive, FLuc modulator 3.01µM* and SMN2 splice up 17.8µM*.
Screening CC(=O)Oc1ccc2c(c1)c(C(C)=O)c(C)n2C returned Rab9 prom act -5.1%, NPC1 promoter act -4.2%, ELG1 genotox -10.4%, ELG1 DNA repair -4.0%, FLuc modulator 1.2% and SMN2 splice up -11.2%.
O=C(NC1CC1)C1=C[C@@H](c2ccc3c(c2)OCO3)C[C@@H](OCCCCO)O1 was read as Rab9 prom act -0.2%, NPC1 promoter act -0.8%, ELG1 genotox 3.8%, ELG1 DNA repair 9.3% and FLuc modulator -0.9%.
Screening O=C(COC(=O)c1ccccc1O)NCc1ccccc1Cl returned ELG1 genotox 0.3% and ELG1 DNA repair -4.1%.
Screening CC(C)(C)c1ccc(OCc2ccc(C(=O)N3CCOCC3)o2)cc1 returned Rab9 prom act inconclusive, NPC1 promoter act inconclusive, ELG1 genotox 13.0%, ELG1 DNA repair inconclusive and FLuc modulator 15.1µM*.
Screening COc1ccc(C2=CC(=O)C=CC2=O)cc1 returned Rab9 prom act -2.7%, NPC1 promoter act -2.5%, ELG1 genotox -0.3%, ELG1 DNA repair 2.4% and FLuc modulator 8.49µM*.
`COc1ccc(-c2noc(N(c3nc(-c4ccc(OC)c(OC)c4)no3)c3ccccc3OC)n2)cc1OC` gave FLuc modulator 0.2% and SMN2 splice up -13.3%.
C/C(=N\Nc1nc(C(C)(C)C)cs1)c1ccccc1 was read as Rab9 prom act 1.12µM*, NPC1 promoter act 1.41µM*, ELG1 genotox 3.66µM*, ELG1 DNA repair inconclusive and FLuc modulator 2.13µM*.
For COc1cccc(N/C(N)=N/c2nc(C(F)(F)F)cc(C(F)(F)F)n2)c1 the results were Rab9 prom act -17.3%, NPC1 promoter act 5.3%, ELG1 genotox -5.0%, ELG1 DNA repair inconclusive, FLuc modulator -9.1% and SMN2 splice up 1.1%.
For CCOC(=O)c1c(NC(=O)/C=C/c2ccc(OCC)cc2)sc2c1CCC2 the results were FLuc modulator 0.4% and SMN2 splice up 28.4%.
`Cc1ccc(C)c(N2CCN(C(=O)c3csc(C)c3C)CC2)c1` gave Rab9 prom act 2.8%, NPC1 promoter act -3.6%, ELG1 genotox -4.3%, ELG1 DNA repair -13.8%, FLuc modulator 0.9% and SMN2 splice up 3.0%.
Screening COc1cc(/C=C2\SC(=S)N(NC(=O)c3cccnc3)C2=O)ccc1O returned Rab9 prom act -1.4%, NPC1 promoter act -1.3%, ELG1 genotox -2.0%, ELG1 DNA repair inconclusive and FLuc modulator 16.9µM*.
For CC1(C)CC(=O)c2sc(NC(=O)C(C)(C)C)nc2C1 the results were Rab9 prom act 2.82µM*, NPC1 promoter act inconclusive, ELG1 genotox inconclusive, ELG1 DNA repair inconclusive and FLuc modulator inconclusive.
`Cc1ccc(C(C)C)c(OCC(O)CN2CC(C)OC(C)C2)c1` (centres undefined) gave Rab9 prom act 0.5%, NPC1 promoter act 2.9%, ELG1 genotox -9.5%, ELG1 DNA repair -1.8%, FLuc modulator 2.3% and SMN2 splice up -12.8%.
`COc1ccc(CNS(=O)(=O)NCc2ccc(C)cc2)cc1OC` gave Rab9 prom act -2.2%, NPC1 promoter act -10.5%, ELG1 genotox -10.3%, ELG1 DNA repair 20.6µM*, FLuc modulator 1.2% and SMN2 splice up -51.7%.
Screening CC(C)C(=O)Nc1cccc(C(=O)Nc2nnc(C(F)(F)F)s2)c1 returned FLuc modulator 16.9µM* and SMN2 splice up 13.7%.
For COc1cc(-c2cc(C(=O)Nc3ccc(C)c(S(=O)(=O)N4CCOCC4)c3)c3ccccc3n2)cc(OC)c1OC the results were ELG1 genotox -7.3% and ELG1 DNA repair 2.06µM*.
Screening O=C(CCSc1nc2ccccc2o1)N1CCOCC1 returned Rab9 prom act 24.2%, NPC1 promoter act 12.6%, ELG1 genotox 11.3%, ELG1 DNA repair inconclusive, FLuc modulator inconclusive and SMN2 splice up 17.1%.
`O=C(NC1=NCCS1)c1sc2cc(Cl)cc(Cl)c2c1Cl` gave Rab9 prom act 2.3%, NPC1 promoter act -0.4%, ELG1 genotox 3.0%, ELG1 DNA repair 24.9%, FLuc modulator -13.3% and SMN2 splice up -3.0%.
For CC(C)(C)C(=O)NNc1nc(-c2ccccc2)c2cc(Br)ccc2n1 the results were Rab9 prom act -1.8%, NPC1 promoter act 0.5%, ELG1 genotox 1.2%, ELG1 DNA repair 0.6%, FLuc modulator 6.5% and SMN2 splice up -21.8%.
Screening COc1cccc(C(=O)Cn2c(=N)n(C)c3ccccc32)c1 returned Rab9 prom act inconclusive, NPC1 promoter act 0.562µM*, ELG1 genotox 0.366µM*, ELG1 DNA repair inconclusive, FLuc modulator 1.2µM* and SMN2 splice up 1.26µM*.
For CNc1nnc(SCC(=O)c2cc(C)n(C3CC3)c2C)s1 the results were Rab9 prom act 3.55µM*, NPC1 promoter act inconclusive, ELG1 genotox inconclusive and ELG1 DNA repair inconclusive.
`O=C(Nc1ccccc1)Nc1ccc(Cl)c(S(=O)(=O)N2CCOCC2)c1` gave Rab9 prom act -7.6%, NPC1 promoter act -8.7%, ELG1 genotox -11.2%, ELG1 DNA repair inconclusive, FLuc modulator inconclusive and SMN2 splice up -20.0%.
For Cc1cccc2c(C(=O)N3CCCCC3)cc(-c3ccccc3)nc12 the results were Rab9 prom act -1.4%, NPC1 promoter act 0.3%, ELG1 genotox -6.9%, ELG1 DNA repair inconclusive and FLuc modulator -2.0%.
Screening COc1ccccc1NC(=O)c1cc(S(=O)(=O)N2CCOCC2)ccc1Cl returned FLuc modulator 0.0% and SMN2 splice up -17.9%.
`COc1ccc(N=C2O/C(=C/c3sc(=S)n(CC4CCCO4)c3O)N=C2C#N)cc1` (centres undefined) gave Rab9 prom act 6.7%, NPC1 promoter act 12.5%, ELG1 genotox -7.8%, ELG1 DNA repair -4.9% and FLuc modulator 2.39µM*.
For COC(=O)COC(=O)c1ccc(O)cc1 the results were Rab9 prom act -5.0%, NPC1 promoter act 2.6%, ELG1 genotox 3.6%, ELG1 DNA repair 9.1%, FLuc modulator -1.1% and SMN2 splice up -2.8%.
Screening CCCCn1c(=O)[nH]c(=O)c2c1nc(-c1ccc(OCCC)c(OCC)c1)n2CCOC returned Rab9 prom act -12.2%, NPC1 promoter act -12.9%, ELG1 genotox 6.1%, ELG1 DNA repair 6.51µM*, FLuc modulator -1.1% and SMN2 splice up 7.7%.

High-throughput results: PubChem BioAssay, National Center for Advancing Translational Sciences (NCATS)
